# From PubChem BioAssay AID1745849 (National Center for Advancing Translational Sciences (NCATS), 2022)
# In all, about 2,100 compounds went through this assay and about 320 (15%) were called active. Roughly 52% stayed inconclusive and do not appear here. Calls come from the whole dose curve; as a rule, active = well fitted cell-killing curve with a large enough effect; inconclusive = small, poorly fitted or top-dose-only effect, or effect the other way; inactive = flat fitted curve, though single readings scatter. The list shows a part of the results. Where a call stands in place of a potency, no number is given.
# Assay: Viability Counterscreen for CMV-Luciferase Assay of Inhibitors of ATXN expression; note: nearly all actives have a fitted effect of over 55% in size
# Conditions: HEK-293 CMV-luciferase cells viability, protease fluorescence, 24 h
# Excerpt: PI: Daniel Scoles Ph.D. University of Utah School of Medicine, Salt Lake City, Utah MLPCN Grant: NS073009 Spinocerebellar ataxia type 2 (SCA2) is a multisystem neurodegenerative disease caused by a dominantly acting mutation leading to expansion of a polyQ domain in the ataxin-2 protein (ATXN2). SCA2 patients develop progressive ataxia and later lose function in other neuronal systems. Prominent parkinsonian signs develop in some patients. Like many neurodegenerative disorders, no symptomatic or disease-modifying treatments are known. The primary objective of the proposed research is to identify compounds inhibiting ATXN2 expression and to test them for efficacy in SCA2 mouse models. We have developed a cell-based assay paired with an in vivo mouse model using identical luciferase expression constructs. This approach takes advantage of an ATXN2-luciferase transgene, with the luciferase gene flanked by the upstream and downstream portions of the ATXN2 gene. Here we describe a 5-7 dose quantitative high thoroughput screen (qHTS) for compounds lowering ATXN2 expression. We screened the NIH Molecular Libraries Small Molecule Repository (MLSMR) and NCGC's mechanistically annotated (MIPE) and drug repurposing (NPC) collections of compounds for lowering expression of an ATXN2-luciferase reporter in HEK-293 cells. The assay is a multiplexed cell viability assay to ensure target reduction in the absence of cytotoxicity. Secondary qHTS assays included a CMV-luciferase reporter expressed in HEK-293 cells as well as a biochemical assay using recombinant luciferase to detect inhibitors of the reporter enzyme. Compounds that inhibit ATXN2 expression but is not cytotoxic were selected for confirmatory and secondary screens.
# PROTOCOL TABLE (as described by Inglese J, Shamu CE and Guy RK. 2007) SEQUENCE No. (e.g., 1, 2, 3, etc.); […] (e.g., Cells, Incubation, Reagent, etc.); VALUE; DESCRIPTION. 1; Cells; 4 uL; white, solid bottom, 1536-well Greiner assay plate. 2; Incubation; 2 hr; 37 degree C in 5% humidified CO2. 3; Compounds; 23 nL; Kalypsis pintool (Wako USA) equipped with a 1536-well pin head. 4; Incubation; 24 hr; 37 degree C in 5% humidfified CO2. 5; Reagent; 1 uL; Gly-Phe-7-Amino-4-trifluoromethylcoumarin. 6; Incubation; 30 min; 37 degree C in 5% humidfified CO2. 7; Detection; Fluorescence; Viewlux plate reader (PerkinElmer). 8; Reagent; 3 uL; SteadyGlo luciferase solution (Promega). 9; Incubation; 5 min; room temperature. 10; Detection; Luminescence; ViewLux plate reader (PerkinElmer). NOTES (numbers refer to Sequence numbers above) 1. HEK-293 cells expressing CMV-luciferase reporter (designated as SC cells) were suspended in phenol-red free DMEM and dispensed in assay plates using a Multidrop Combi dispenser (Thermo Fisher Scientific). 2. Assay plates were incubated. Evaporation was prevented by covering assay plates with metal lids containing holes to allow gas diffusion. 3. Compounds were added in a dose response manner with the final concentrations of 57, 11.4, 2.28, 0.46, 0.091, 0.018, 0.0037 uM. Vehicle-only plates, with DMSO being pin-transferred to columns 5-48, were inserted uniformly at the beginning and the end of each library to monitor and record any shifts in assay performance. 5. 125 uM Gly-Phe-7-Amino-4-trifluoromethylcoumarin (MP Biomedicals) working concentration was used at a final concentration of 25 uM. 7. To assess cell viability; the assay plates were read using the ViewLux high-throughput CCD imager (PerkinElmer), wherein single end-point fluorescence measurement was acquired (excitation 405/10; emission 540/25 nm). 8. Detection reagent SteadyGlo Luciferase (Promega) was added to the assay plate. 10. Luminescence is then measured on the ViewLux imager equipped with a clear emission filter using a 2 sec exposure. […]
# Potency is the fitted concentration of half-maximal effect.
row,Structure (SMILES),Potency
1,CC(=O)c1c(C)[nH]c(C(=O)Nc2nc(-c3ccc(-c4ccccc4)cc3)cs2)c1C,11.2 µM (active)
2,CC(NC1=CC(=O)c2cccnc2C1=O)C(O)c1ccccc1 (stereo unspecified),17.8 µM (active)
3,Cc1ccc(NC(=O)COc2ccc(/C=C3/SC(=Nc4ccccc4)N(Cc4cccnc4)C3=O)cc2)cc1,17.8 µM (active)
4,O=C(CN1C(=O)c2ccccc2S1(=O)=O)Nc1ncc(Cl)cc1Cl,inactive
5,O=C(NNc1ccnc2cc(Cl)ccc12)C1CCCCC1,inactive
6,Cn1c(SCc2ccc(C(C)(C)C)cc2)nnc1C1COc2ccccc2O1 (stereo unspecified),inactive
7,O=C(Nc1ccc(F)cc1)c1sccc1SCc1cccc(C(F)(F)F)c1,inactive
8,Cn1c(CO)cnc1S(=O)(=O)Cc1ccc([N+](=O)[O-])cc1,inactive
9,CC(=O)c1ccc(NC(=O)COC(=O)c2c3c(nc4ccccc24)/C(=C\c2cccs2)CCC3)cc1,inactive
10,O=C(CCCOc1ccc(Cl)cc1Cl)N/N=C/c1ccccc1O,3.98 µM (active)
11,CC(=O)c1cccc(NC(=O)C2Cc3c(-c4cccc(C(C)=O)c4)ccnc3O2)c1 (stereo unspecified),inactive
12,OC[C@@H]1CN(Cc2ccc(-c3ccccc3)cc2)C[C@H](n2cnc3c(Nc4ccccc4)ncnc32)O1,22.4 µM (active)
13,NS(=O)(=O)c1ccc(Sc2nc3ccccc3s2)c([N+](=O)[O-])c1,inactive
14,CCN(CC)CCNc1ccnc2cc(Cl)ccc12,inactive
15,O=C(c1c(F)cccc1F)N1CCCC(c2nc(-c3ccc(Cl)cc3)no2)C1 (stereo unspecified),inactive
16,CN(C)CCNC(=O)c1cccc(-c2cnc3c(NC=O)cc(-c4cccs4)cn23)c1,inactive
17,CC(=O)c1sc(C(C)(C)C)cc1NC(=O)/C=C/C(=O)O,inactive
18,CCn1c2ccccc2c2cc(NC(=O)COC(=O)c3cc(S(=O)(=O)N4CCCCC4)ccc3Cl)ccc21,inactive
19,O=C(Nc1nc(-c2ccccn2)cs1)c1cc(Cl)ccc1[N+](=O)[O-],3.16 µM (active)
20,CC1CC(C)CN(CCCNC(=O)c2cc3c(s2)-c2ccccc2OC3)C1 (stereo unspecified),inactive
21,N#C/C(=C/c1ccc(Sc2nc3ccccc3[nH]2)o1)c1cccc(F)c1,inactive
22,O=C(CSc1nnnn1-c1ccccc1)Nc1nsc(-c2ccccc2)n1,inactive
23,C[C@@H](CN1C2=NC[C@H](Cc3ccccc3)N2C[C@H]1Cc1ccc(O)cc1)NC(=O)CCC1CCCCC1,17.8 µM (active)

row,Structure (SMILES),Potency
1,COc1ccccc1C(=O)NNC(=O)c1nn(Cc2ccccc2)c(=O)c2ccccc12,22.4 µM (active)
2,Nn1cnnc1N/N=C/c1cc(Br)cc(Br)c1O,inactive
3,COc1ccc(-c2nnc(NC(=O)c3ccc(S(=O)(=O)N4COCC4(C)C)cc3)o2)cc1,inactive
4,Cc1cc(C(=O)N/N=C/c2cc(Br)ccc2OC(=O)c2ccccc2)n[nH]1,inactive
5,O=C(N/N=C/c1ccc([N+](=O)[O-])s1)c1ccccc1Br,20 µM (active)
6,CCC(C)(C)c1ccc(OCCCC[n+]2ccc(C)cc2)c(C(C)(C)CC)c1,inactive
7,CCCc1ccc(O)c(N=Cc2cc(Br)cc(OCC)c2O)c1,inactive
8,O=C(Nc1ccc(Cc2ccncc2)cc1)c1ccc(S(=O)(=O)N2CCCC2)cc1,inactive
9,CN1CCC(N(C)C(=O)c2ccc(Cl)c(S(=O)(=O)N3CCc4ccccc43)c2)CC1,inactive
10,CC(=O)c1ccc(C(=O)Nc2nnc(-c3ccc(Cl)cc3)o2)cc1,inactive
11,CN(C)CCCNc1nc2cc(-c3cccc(Cl)c3)sc2c(=O)n1C,inactive
12,CC(C)(C)NCC(=Cc1ccccc1)C(=O)c1ccccc1,2.24 µM (active)
13,O=C1c2cccc3cc([N+](=O)[O-])cc(c23)C(=O)N1CCN1CCCC1,1.58 µM (active)
14,COc1cccc(C2CC(c3c(-c4ccccc4)c4cc(Cl)ccc4[nH]c3=O)=NN2S(C)(=O)=O)c1OC (stereo unspecified),inactive
15,COC(=O)c1ccsc1NC(=O)CN1CCN(Cc2ccc3c(c2)OCO3)CC1,inactive
16,Cc1cc(C)c2c(c1)/C(=C/C(=O)c1ccc(Br)s1)C(=O)N2,3.16 µM (active)
17,Cc1ccc(C(=O)COC(=O)c2ccc3c(c2)C(=O)N(c2cccc4ncccc24)C3=O)cc1,22.4 µM (active)
18,Cc1ccc(S(=O)(=O)/C(=C/Cl)NC(=O)c2ccccc2)cc1,17.8 µM (active)
19,Cc1ccc(-c2cc(C(=O)NCCCN3CCOCC3)no2)cc1,inactive
20,Cc1nc2ccc(NC(=O)c3ccc(S(=O)(=O)N(C)c4ccccc4)cc3)cc2s1,inactive
21,Cc1ccc(NS(=O)(=O)c2cc3c4c(cccc4c2)C(=O)NC3=O)cc1C,inactive
22,COc1ccc(CC(N)c2csc(NC(=O)c3cc(C(C)(C)C)nn3Cc3ccccc3)n2)cc1 (stereo unspecified),inactive
23,Cn1c(=O)c(C#N)c(-c2ccc(F)cc2)c2cc(C(=O)c3cc(Cl)cc(Cl)c3O)cnc21,inactive

row,Structure (SMILES),Potency
1,O=C(CSc1nnc(-c2ccccc2)o1)Nc1ccccc1F,inactive
2,Cc1cc(Cl)c(C(=O)Nc2cccc(C(F)(F)F)c2)c(C)n1,inactive
3,Cc1nc2ncnn2c(N2CCN(c3cccc(C(F)(F)F)c3)CC2)c1C,inactive
4,CCOC(=O)C(C(C)=O)c1c(Br)c(O)c(O)c2c(C(=O)c3ccc(C)cc3)coc12 (stereo unspecified),10 µM (active)
5,O=C(NC(=S)NCc1nc2ccccc2[nH]1)c1ccc(F)cc1,inactive
6,CCN(CC)CCC(c1ccc2c(c1)OCO2)c1c(OC)cc(OC)c2c(-c3ccccc3)cc(=O)oc12 (stereo unspecified),17.8 µM (active)
7,O=c1c2c(nc3c(-c4cccc(Br)c4)c[nH]n13)CCCC2,10 µM (active)
8,CCC(CC)C(=O)c1c[nH]c(C(=O)NCc2ccccn2)c1,inactive
9,Cc1[nH]n(-c2cccc3ccccc23)c(=O)c1/C=N/NC(=O)c1cccc([N+](=O)[O-])c1,11.2 µM (active)
10,CCOC(=O)C1=CCN(S(=O)(=O)c2ccc(C)cc2)C1c1cccc(Cl)c1 (stereo unspecified),inactive
11,COc1ccc(O)c(/C=N/NC(=O)c2ccc(N3CCCC3=O)cc2)c1,inactive
12,c1nc(CCO[C@H]2CCCCO2)cc2cc3c(cc12)OCO3,inactive
13,CN(C)CCNc1ncnc2c1ncn2[C@H]1CN(Cc2ccc(-c3ccccc3)cc2)C[C@@H](CO)O1,inactive
14,CC1=CC(C)(C)N2C(=O)C3(SCC(=O)N3c3ccc(F)cc3)c3cc(C)cc1c32 (stereo unspecified),inactive
15,Cc1c(OCC(=O)NC2CC(C)(C)NC(C)(C)C2)ccc2c1oc(=O)c1ccccc12,inactive
16,CC[C@H]1CN2CCc3cc(OC)c(OC)cc3C2C[C@@H]1C[C@H]1NCCc2cc(OC)c(OC)cc21 (stereo partly specified),0.316 µM (active)
17,O=C(NCc1ccco1)c1ccc(-c2cccc(Cl)c2)o1,inactive
18,Fc1ccc(Nc2nnc(C(F)(F)F)s2)cc1Cl,28.2 µM (active)
19,Cc1ccc2nc(-c3ccccc3)nn2c1,inactive
20,Cc1ccc(C(=O)CN2C(=O)c3ccccc3S2(=O)=O)cc1,inactive
21,CN1C2CCC1/C(=C\c1ccccc1)C(=O)/C2=C\c1ccccc1,10 µM (active)
22,O=C(Nc1nc(-c2ccccn2)cs1)c1ccc(F)c(S(=O)(=O)N2CCOCC2)c1,5.01 µM (active)
23,CCCC(=O)NC(c1ccco1)c1cc(Cl)c2cccnc2c1O (stereo unspecified),inactive

row,Structure (SMILES),Potency
1,Nc1ccn([C@@H]2O[C@H](CO)[C@@H](O)[C@@H]2O)c(=O)n1,inactive
2,Cc1ccc(/C=C2/CNC/C(=C/c3ccc(C)cc3)C2=O)cc1,8.91 µM (active)
3,CCN(CC)CCNC(=O)CCc1c(C)nc2c(c(C)nn2-c2ccc(C)cc2)c1C,3.55 µM (active)
4,O=C(Nc1ccc(Br)cc1)c1cccc(OC(=S)N2CCOCC2)c1,inactive
5,COc1ccc(O)c(/C=N/NC(=O)c2ccc(OCc3cccc(Br)c3)cc2)c1,inactive
6,CC(=O)c1cc(CN2CCC(C(=O)Nc3cccc(-c4cscn4)c3)CC2)cs1,inactive
7,Nc1nc(NCCc2ccccc2)nc(NCc2ccccc2)c1[N+](=O)[O-],inactive
8,O=C(/C=C\c1ccccc1)NCC(=O)N/N=C/c1ccc(O)cc1O,10 µM (active)
9,O=C(c1ccoc1)N1CCN(c2cc(-c3ccco3)nc3cc(-c4ccccc4)nn23)CC1,inactive
10,CCn1c(-c2ccc(C)cc2)nn(CC(=O)NCCc2ccccc2)c1=S,inactive
11,CCCN(CCC)S(=O)(=O)c1ccc(C(=O)Nc2nnc(-c3cc(OC)cc(OC)c3)o2)cc1,7.08 µM (active)
12,Cc1nc(Oc2ccc(S(=O)(=O)N3CCOCC3)cc2Cl)c2c3c(sc2n1)CCCC3,inactive
13,OC(c1cc(F)cc(Cl)c1)c1ncc(-c2cccc(C(F)(F)F)c2)[nH]1 (stereo unspecified),inactive
14,CC(OC(=O)c1cc(Br)ccc1O)C(=O)Nc1ccc(S(=O)(=O)N2CCCC2)cc1 (stereo unspecified),28.2 µM (active)
15,CCn1c(C)cc(C(=O)COC(=O)c2ccccc2[N+](=O)[O-])c1C,inactive
16,NC(=O)c1cccc(-c2ccnc3c2CC(C(=O)Nc2cccc(C(F)(F)F)c2)O3)c1 (stereo unspecified),inactive
17,COc1ccccc1/C=C/C(=O)OCC(=O)Nc1ccc(Cl)cn1,inactive
18,Cc1cc(C)c2nc(N(CCCN(C)C)C(=O)c3ccc4c(c3)OCCO4)sc2c1,31.6 µM (active)
19,Clc1ccc(-c2cc(C3CCNCC3)[nH]n2)c(Cl)c1,inactive
20,Oc1ccc(C[C@@H]2CNCCN2CCc2cc(C(F)(F)F)cc(C(F)(F)F)c2)cc1,inactive
21,N#C/C(=N\Nc1cccc([N+](=O)[O-])c1)C(=O)c1ccc(Br)cc1,2.24 µM (active)
22,CC(=O)Nc1ccc(Nc2c3ccccc3nc3ccccc23)cc1,8.91 µM (active)
